# Data reported in PubChem BioAssay (NCATS).
# “And” between values parts separate entries of the source, which are not always exact repeats. Equal entries are not always repeated. Results filed as inconclusive are left out. Entries that show only a call come without a potency. More than one record can exist for a structure, and the calls need not agree. The source made the active and inactive calls. The call rests on the fitted dose curve; in most records, active means well fitted curve in the direction sought with a large enough effect; inconclusive means small, poorly fitted or top-dose-only effect, or another doubt; inactive means no such curve, though single readings can be large; an effect the other way counts as inactive or inconclusive.
# How the values were obtained:
# [1] = molecular target: Glutathione peroxidase 1 (Homo sapiens) (UniProt P07203); test: Primary qHTS Assay for Inhibitors of Recombinant Selenoprotein Glutathione Peroxidase 1 (GPX1) (AID 1845191); further: nearly all actives have a fitted effect of over 65% in size; further: potency means the concentration at half of the fitted maximal effect
# Procedure, shortened: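 NADPH consumption tracked by fluorescence at 340/450 nm between t=0 and t=15 min, room temperature. Final mix: 10 nM GPX1, 100 nM glutathione reductase, 1 mM GSH, 0.5 mM NADPH, 0.5 mM cumene hydroperoxide, 0.01% BSA; 30 min compound–enzyme preincubation.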
# [2] = molecular target: Phospholipid hydroperoxide glutathione peroxidase GPX4 (Homo sapiens) (UniProt P36969); test: Primary qHTS Assay for Inhibitors of Recombinant Selenoprotein Glutathione Peroxidase 4 (GPX4) (AID 1845192); further: nearly all actives have a fitted effect of over 65% in size; further: potency means the concentration at half of the fitted maximal effect
# Procedure, shortened: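 NADPH consumption followed by fluorescence at 340/450 nm, t=0 and after 15 min at room temperature. Reaction started with cumene hydroperoxide (0.5 mM final) after 30 min compound–GPX4 preincubation; final 200 nM GPX4, 100 nM GR, 1 mM GSH, 0.5 mM NADPH.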
# [3] = molecular target: Luciferin 4-monooxygenase (Photinus pyralis) (UniProt P08659); test: Primary firefly luciferase (FLuc) qHTS assay for identification of artifact compounds. (AID 1845220); further: nearly all actives have a fitted effect of over 60% in size
# Procedure, shortened: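 Cell-free, 1536-well qHTS. Buffer pH 7.6 with 0.01% Tween-20 and 0.05% BSA; 10 uM D-luciferin, 10 uM ATP; 10 nM P. pyralis luciferase; luminescence after 5 min.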
# [4] = tested on: Nanoluciferase (engineered Oplophorus gracilirostris luciferase); test: Primary Nanoluciferase (NLuc) qHTS assay for identification of artifact compounds. (AID 1845222); further: potency means the concentration at half of the fitted maximal effect
# Procedure, shortened: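 Compounds are pinned into diluted (1:55) conditioned medium of NLuc-expressing S16 cells and held 15 min at room temperature protected from light. Nano-Glo substrate follows, and luminescence is read 5 min later.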
# [5] = Primary fluorescence-based thiol-reactive (MSTI) qHTS assay for identification of artifact compounds. (AID 1845221);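 further: series mostly up to about 54 µM; thiol-reactive compounds lower the probe fluorescence signal; nearly all actives have a fitted effect of over 65% in size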
# Procedure, shortened: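 First, 4 uM MSTI in 2% DMSO/PBS pH 7.4 was dispensed; next, compounds were added; then plates sat 1 h at room temperature without light. Finally, emission at 598 nm was recorded.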
# [6] = Primary redox qHTS assay for identification of artifact compounds. (AID 1845223); further: potency means the concentration at half of the fitted maximal effect
# Procedure, shortened: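 Redox-cycling detection via DTT (250 uM final) oxidation coupled to Amplex Red (25 uM)/HRP (250 mU/mL) in HBSS. 15 min preincubation plus 30 min after DTT, room temperature. Ex/Em 525/598 nm; 4-parameter Hill fit against DMSO and 10 uM DA3003.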
# Sequence of Phospholipid hydroperoxide glutathione peroxidase GPX4 (Homo sapiens) (P36969 whole entry, looked up): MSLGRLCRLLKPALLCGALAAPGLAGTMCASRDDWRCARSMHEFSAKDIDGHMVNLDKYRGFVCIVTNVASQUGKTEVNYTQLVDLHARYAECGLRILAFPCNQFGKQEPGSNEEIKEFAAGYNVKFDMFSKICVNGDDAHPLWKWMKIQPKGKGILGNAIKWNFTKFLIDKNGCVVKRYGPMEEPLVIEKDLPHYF
# Sequence of Glutathione peroxidase 1 (Homo sapiens) (P07203 whole entry, looked up): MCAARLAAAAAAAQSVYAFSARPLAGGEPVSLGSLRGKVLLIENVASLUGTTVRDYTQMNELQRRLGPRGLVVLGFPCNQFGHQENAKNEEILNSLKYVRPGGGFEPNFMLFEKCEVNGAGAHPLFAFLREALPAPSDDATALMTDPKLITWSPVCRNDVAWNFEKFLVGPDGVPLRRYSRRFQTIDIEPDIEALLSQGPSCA
SMILES,Potency [1],Potency [2],Potency [3],Potency [4],Potency [5],Potency [6]
COCC(=O)NC/C=C/c1ccc2ncnc(Nc3ccc(Oc4ccc(C)nc4)c(C)c3)c2c1,inactive,inactive,inactive,inactive,,
CC(C)c1ccc(NC(=O)Cn2cnc3c2c(=O)n(C)c(=O)n3C)cc1,inactive,inactive,inactive,inactive,,
C/C=C(\C)C(=O)OC1C(C)C2(O)C(C=C(CO)CC3(O)C(=O)C(C)=CC32)C2C(C)(C)C12OC(C)=O (configuration not stated),inactive,inactive,inactive,inactive,,
O=C(Nc1ccc(N(Cc2ccsc2)C(=O)Cn2nnc3ccccc32)cc1)C1CC1,inactive,inactive,inactive,,inactive,inactive
CN1CC[C@@H](c2c(O)cc(O)c3c(=O)cc(-c4ccc(C(F)(F)F)cc4Cl)oc23)[C@@H]1CO,inactive,inactive,inactive,inactive,,
CCOc1ccc(-n2c([C@@H](C)N(Cc3cccnc3)C(=O)Cc3ccc(OC(F)(F)F)cc3)nc3ncccc3c2=O)cc1,inactive,inactive,inactive,inactive,,
CCc1c(Cl)c(O)c(Cl)c(O)c1C(=O)O[C@H]1[C@H](O)[C@H](OC)[C@H](OC/C2=C\C=C\C[C@H](O)/C(C)=C\[C@H](CC)[C@@H](O[C@@H]3OC(C)(C)[C@@H](OC(=O)C(C)C)[C@H](O)[C@@H]3O)/C(C)=C/C(C)=C/C[C@@H]([C@@H](C)O)OC2=O)O[C@@H]1C,inactive,inactive and 5.01 µM (active),inactive,inactive,,
O=C(O)CCc1nccc2c1[nH]c1ccccc12,25.5 µM (active),22.7 µM (active),inactive,inactive,,
CC[C@@H](C)Nc1cc(C(=O)NC2CC3CCC(C2)N3c2ccc(C(=O)C3CC3)cn2)c(C)cc1C(N)=O (some centres not stated),16.3 µM (active),5.7 µM (active),inactive,inactive,,
O=c1ccc2ccc(OCCCCN3CCN(c4cccc5sccc45)CC3)cc2[nH]1,inactive,inactive,inactive,inactive,,
CC1CC(=O)C2=C(C1)C1OC1C1(O)C2C(=O)c2cccc(O)c2C1O (configuration not stated),inactive,inactive,inactive,inactive,,inactive
Cc1[nH]c2ccccc2c1CCNCc1ccc(/C=C/C(=O)NO)cc1,inactive,inactive,inactive,inactive,,
COc1ccc(OC)c(-c2ccc(NC(=O)c3ccncc3F)cc2)c1,inactive,inactive,inactive,inactive,,inactive
C=C1CCC2[C@](C)(CCC[C@@]2(C)C=O)[C@H]1CC/C(C)=C/CO (some centres not stated),inactive,inactive,inactive,inactive,,inactive
C=C1CC2OC(=O)C(=C)C2C(O)/C=C(\C)CCC1O (configuration not stated),inactive,inactive,inactive,inactive,,inactive
CNCCC(c1cccs1)c1ccc(O)c2ccccc12 (configuration not stated),inactive,inactive,inactive,inactive,,
CCC/C=C/C=C/C1CC(O)C2(O)C(=O)OCC12 (configuration not stated),inactive,inactive,inactive,inactive,,
COc1cc(-c2cn(C3CCc4c(F)cccc4N(CC(F)(F)F)C3=O)nn2)ccc1-n1cnc(C)c1 (configuration not stated),inactive,inactive,inactive,inactive,,inactive
CC1(C)CC[C@]2(C(=O)O)CC[C@]3(C)C(=CCC4[C@@]5(C)C[C@@H](O)[C@H](O)C(CO)(CO)C5CC[C@]43C)C2[C@@H]1O (some centres not stated),inactive,inactive,inactive,inactive,,inactive
Cc1c(F)ccc(C(=O)Nc2cc([N+](=O)[O-])ccc2N2CCN(C)CC2)c1Cl,inactive,inactive,inactive,inactive,,

SMILES,Potency [1],Potency [2],Potency [3],Potency [4],Potency [5],Potency [6]
O=C(NC1CCN(CCCCC2(C(=O)NCC(F)(F)F)c3ccccc3-c3ccccc32)CC1)c1ccccc1-c1ccc(C(F)(F)F)cc1,inactive,inactive,inactive,inactive,,inactive
CC(C)CC(=O)c1c(O)cc2c(c1O)C(CC(C)C)C1=C(O2)C(C)(C)C(=O)C(C)(C)C1=O (configuration not stated),inactive,inactive,inactive,inactive,,
CCCc1cc(C)[nH]c(=O)c1CNC(=O)c1cc(-c2ccc(N3CCN(C(C)C)CC3)nc2)cc2c1cnn2C(C)C,inactive,inactive,inactive,inactive,,inactive
COC(=O)c1sccc1S(=O)(=O)Nc1ccc(Nc2ccccc2)cc1OC,inactive,inactive,inactive,inactive,,inactive
CCC(CC)Nc1nc(C)c(-c2ccc(OC(F)(F)F)cc2OC)nc1OC,inactive,inactive,inactive,inactive,,
CCOc1ccc(-n2c(C(C)N(Cc3cccnc3)C(=O)Cc3ccc(F)c(C(F)(F)F)c3)nc3ncccc3c2=O)cc1 (configuration not stated),inactive,inactive,inactive,inactive,,inactive
CCN(CC)CCCCCCNc1cc(OC)cc2c(C)ccnc12,inactive,inactive,inactive,inactive,,
C=C1[C@@H](OC(C)=O)CC[C@@]2(C)[C@@H](OC(C)=O)[C@H](OC(C)=O)C3=C(C)C[C@H](OC(=O)C(C)CC)[C@@H]([C@@H](OC(C)=O)[C@H]12)C3(C)C (some centres not stated),inactive,inactive,inactive,inactive,,
CC(C)c1cc2c(N3CCN(C4=NCC(C)(C)S4)CC3)ncnc2s1,inactive,inactive,inactive,inactive,,inactive
CNC(=O)c1ccc2c(c1)CCO[C@H]2CCN1CCN(c2ccc(OC)cc2)CC1,inactive,inactive,inactive,inactive,,inactive
Cc1cc(-c2cc(OC(=O)c3ccccc3)ccc2Cl)cc2nnc(Nc3ccc(OCCN4CCCC4)cc3)nc12,inactive,inactive,inactive,inactive,,inactive
Cc1nnc(-c2ccc(-c3ccc(C(=O)Nc4ccc(O)c(N5CCN(C)CC5)c4)cc3)c(C)c2)o1,inactive,inactive,inactive,1.51 µM (active),,
COc1ccc(-c2ccccc2)cc1NS(=O)(=O)c1cc(Cl)cc(Cl)c1O,inactive,inactive,inactive,7.38 µM (active),,
O=C(NO)c1ccc(CC(=O)N(CCO)c2ccccc2)cc1,inactive,inactive,inactive,inactive,,inactive
CC(=O)OC1C(O)CC2(C)C(CCC3(C)C2CC=C2C4C5(CCC(CO[C@@H]6O[C@H](CO)[C@@H](O)[C@H](O)[C@H]6O)(OC5=O)C4(C)O)C(O)CC23C)C1(C)C (some centres not stated),inactive,inactive,inactive,inactive,,
C/C=C/[C@@H]1C=C[C@@H]2C[C@H](C)CC[C@H]2[C@]1(C)/C(O)=C1/C(=O)[C@@H](CO)N(C)C1=O,inactive,inactive,inactive,inactive,,
CC(C)(Cc1ccccc1)NCC(O)c1ccc(O)c(NS(C)(=O)=O)c1 (configuration not stated),inactive,inactive,inactive,inactive,,inactive
Cc1cc(C)c2c(c1)C(N(Cc1cc(C(F)(F)F)cc(C(F)(F)F)c1)c1nnn(C)n1)CCCN2CC1CCC(C(=O)O)CC1 (configuration not stated),inactive,inactive,inactive,inactive,,inactive
Cc1ccc(N2CCN(CCC3NC(=O)c4ccccc43)CC2)cc1C (configuration not stated),inactive,inactive,inactive,inactive,,inactive
C=CS(=O)(=O)NC1CCN(C(=O)CNc2cc(I)c(Cl)cc2OC)CC1,inactive,inactive,inactive,inactive,,inactive

SMILES,Potency [1],Potency [2],Potency [3],Potency [4],Potency [5],Potency [6]
C#CCNCc1cc2cc(OCc3ccccc3)ccc2[nH]1,inactive,inactive,inactive,inactive,,inactive
C=C[C@@]1(C)CCC2C(=CCC3[C@]2(C)CCC[C@@]3(C)C(=O)O)C1 (some centres not stated),inactive,inactive,inactive,inactive,,
COc1ccccc1C(=O)Nc1cc2c(cc1N1CCCC1)n(C)c(=O)n2C,inactive,inactive,inactive,inactive,,inactive
COc1cc2c(c(OC)c1CC=C(C)C)C[C@H](c1ccc(O)c(CC=C(C)C)c1O)CO2,inactive,inactive,inactive,inactive,,inactive
COc1ccc(CNc2nc(N(CCO)CCO)nc3c2ncn3C(C)C)cc1,inactive,inactive,inactive,inactive,,
CC1(C)OC[C@H](NC(=O)Nc2ccc(Br)cc2Br)[C@H](c2ccccc2)O1,inactive,inactive,inactive,inactive,,inactive
C=C1CC[C@@H](O)[C@]2(C)CC[C@H]3C(=C)C(=O)O[C@@H]3[C@@H]12,inactive,inactive,inactive,inactive,,inactive
C/C=C(/C)C(=O)O[C@H]1C=C(CO)C(=O)[C@H](OC(=O)/C(C)=C/CO)[C@H]1C(C)C,inactive,inactive,inactive,inactive,,inactive
CCN(CC)C(=O)C(c1ccccc1)N1CCN(c2ccc(NC(=O)c3ccccc3-c3cccnc3)cc2F)CC1 (configuration not stated),inactive,inactive,inactive,inactive,,inactive
O=c1[nH]cnc2c([C@@H]3N[C@H](CO)[C@@H](O)[C@H]3O)c[nH]c12,inactive,inactive,inactive,inactive,,inactive
CCCCC1CCC(c2nc(-c3ccncc3)no2)CC1 (configuration not stated),inactive,inactive,inactive,inactive,,inactive
Cc1cc2c(N3CCCC3)nc(N3CCCC3)nc2n1C,inactive,inactive,inactive,inactive,,0.844 µM (active)
C=C(C)[C@@H]1CC=C(COC(=O)NC(=O)c2ncn3c(=O)n(C)nnc23)CC1,inactive,inactive,inactive,inactive,,inactive
COCc1c(Cl)ccc2c1CC[C@H]2c1ncc[nH]1,inactive,inactive,inactive,inactive,,inactive
CC(C)[C@@H](c1ccc(C(F)(F)F)cc1CN(Cc1cc(C(F)(F)F)cc(C(F)(F)F)c1)c1nnn(C)n1)N1CCC(C(=O)O)CC1,inactive,inactive,inactive,inactive,,inactive
C=C(C)C(=O)OC1CC2(C)OC(=CC2=O)C(=C)CC2OC(=O)C(=C)C12 (configuration not stated),inactive,inactive,inactive,inactive,,inactive
Cc1cc(C)c(S(=O)(=O)n2cc(C)cc2C)c(C)c1,inactive,inactive,inactive,inactive,,inactive
C/C1=C/CCC2=CC(OC2=O)C(C)(C)/C=C/C1=O (configuration not stated),inactive,inactive,inactive,inactive,,inactive
